Assay results taken from PubChem BioAssay (NCATS).
Values joined by “and” are separate entries in the source; they are usually repeats but may differ in a detail not shown here. Equal values may be shown once. Records with an inconclusive call do not appear. Unmarked numbers belong to inactive results. Active and inactive are the calls of the source. Calls come from the whole dose curve; as a rule, active = well fitted curve in the direction sought with a large enough effect; inconclusive = small, poorly fitted or top-dose-only effect, or another doubt; inactive = no such curve, though single readings can be large; an effect the other way counts as inactive or inconclusive.

What was measured:
[1] = target: Calcium and integrin-binding protein 1 (Homo sapiens) (UniProt Q99828); assay: Primary qHTS for Identification of Calcium Integrin Binding Protein 1 (CIB1) Competitor (AID 1508620);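 note: GST tagged CIB1 binding a fluorescein labelled alphaIIb integrin peptide tracer; top concentration of the series differs between compounds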
Summary of the method: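 Fluorescence polarization competition: CIB1-GST (1 uM final) preincubated with compound 15 min at room temperature, then FITC-labeled alphaIIb peptide (100 nM final) added for another 15 min. Polarization read at Ex 480/Em 540.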

[2] = Primary qHTS for inhibitors of nuclear receptor binding SET domain protein 2 (NSD2) in an isogenic RCH-ACV NSD2 p.E1099K mutant (9B) (AID 1645876); note: nearly all actives have a fitted effect of over 70% in size; note: potency is the fitted concentration of half-maximal effect
[3] = Primary qHTS for inhibitors of nuclear receptor binding SET domain protein 2 (NSD2) in an RCH-ACV wild type WT cells (2C) (AID 1645877); note: nearly all actives have a fitted effect of over 70% in size; note: potency is the fitted concentration of half-maximal effect
% is set by controls: 0 for no effect and ±100 for the full control effect.

Sequence of Calcium and integrin-binding protein 1 (Homo sapiens) (Q99828 whole entry, looked up): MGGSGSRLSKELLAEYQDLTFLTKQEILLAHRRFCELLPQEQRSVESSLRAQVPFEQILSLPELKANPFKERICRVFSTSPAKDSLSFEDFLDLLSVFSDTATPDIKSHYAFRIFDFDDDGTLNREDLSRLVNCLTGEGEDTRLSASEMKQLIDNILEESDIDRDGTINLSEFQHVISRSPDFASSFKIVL

| SMILES | Potency [1] | Potency [2] | Potency [3] | activity change, negative = inhibition [1] |
| --- | --- | --- | --- | --- |
| Cc1c(F)ccc(C(=O)Nc2cc([N+](=O)[O-])ccc2N2CCN(C)CC2)c1Cl | inactive | inactive | inactive | – |
| C=C1C(=O)OC2C1CCC1(C)C(O)CC=C(C)C21 (configuration not stated) | inactive | 18.3 µM (active) | 16.3 µM (active) | – |
| c1cc(-c2cnn3cc(-c4ccc(N5CCNCC5)cc4)cnc23)c2cccnc2c1 | inactive | 5.25 µM (active) | 4.17 µM (active) | – |
| C=C(C)C(=O)O[C@H]1[C@H]2C(=C)C(=O)O[C@@H]2/C=C(\CO)CC/C=C(/C=O)[C@@H]1O | inactive | 12.7 µM (active) | 4.5 µM (active) | – |
| COc1cc([C@H]2O[C@H](c3cc(OC)c4c(c3)OCO4)[C@H](C)[C@H]2C)cc(OC)c1OC | inactive | 3.55 µM (active) | 3.55 µM (active) | – |
| C=C1C(=O)O[C@@H]2C[C@H](C)[C@@H]3CC(=O)C(C)=C3C[C@H]12 | inactive | 4.59 µM (active) | 2.58 µM (active) | – |
| COc1cccc(NCCC2(c3ccccc3)CC(C)(C)OC(C)(C)C2)c1 | inactive | inactive | inactive | – |
| O=C(NO)c1ccc(CC(=O)N(CCO)c2ccccc2)cc1 | inactive | 16.3 µM (active) | 14.5 µM (active) | – |
| C=C1C(=O)O[C@@H]2/C=C(\CO)CC/C=C(/C=O)C[C@@H](O)[C@@H]12 | inactive | 6.49 µM (active) | 4.09 µM (active) | – |
| COc1cc(N2CCC(N3CCN(C)CC3)CC2)ccc1Nc1ncc(Cl)c(Nc2ccccc2P(C)(C)=O)n1 | inactive | 3.65 µM (active) and 1.05 µM (active) | 4.09 µM (active) and 1.48 µM (active) | – |
| Cc1[nH]c(/C=C2\C(=O)Nc3ccc(S(=O)(=O)N(C)c4cccc(Cl)c4)cc32)c(C)c1C(=O)N1CCN(C)CC1 | inactive | 9.16 µM (active) and 5.25 µM (active) | 7.28 µM (active) and 5.25 µM (active) | – |
| O=S(=O)(NCc1ccccn1)c1ccc(Br)c2ccccc12 | inactive | inactive | inactive | – |
| CC(/C=C/C(=O)NO)=C\[C@@H](C)C(=O)c1ccc(N(C)C)cc1 | inactive | 183 nM (active) and 1.05 µM (active) | 183 nM (active) and 934 nM (active) | – |
| Cc1nc2ccc(CN(C)c3ccc(C(=O)NC(CCC(=O)O)C(=O)O)s3)cc2c(=O)[nH]1 (configuration not stated) | inactive | 0.0092 µM (active) | 0.0092 µM (active) | – |
| C=C1CCC2C(C)(C(=O)O)CCCC2(C)C1CCC1=CCOC1=O (configuration not stated) | inactive | inactive | inactive | – |
| C=C1CC[C@H]2C(=C)CC[C@H]3C(=C)C(=O)O[C@@H]3[C@@H]12 | inactive | 16.3 µM (active) | 10.3 µM (active) | – |
| CN1CC[C@@H](c2c(O)cc(O)c3c(=O)cc(-c4ccc(C(F)(F)F)cc4Cl)oc23)[C@@H]1CO | inactive | 18.6 µM (active) | 16.6 µM (active) | – |
| C=C1C(=O)O[C@@H]2/C=C(\C)CC/C=C(\C)CC[C@@H]12 | inactive | 14.5 µM (active) | 7.28 µM (active) | – |
| NC(=O)c1ccccc1Nc1ccnc(Nc2cccc(O)c2)n1 | inactive | 0.742 µM (active) | 0.833 µM (active) | – |
| Cc1cn(CCN2CCN(c3ccccc3-c3cc(C#N)cc(C(=O)NCCCN4CCCC4)c3)CC2)c2ccccc12 | inactive | 6.49 µM (active) and 6.61 µM (active) | 5.78 µM (active) and 6.61 µM (active) | – |
| C[C@@H]1O[C@@H](O[C@H]2[C@@H](OC(=O)[C@]34CCC(C)(C)CC3C3=CCC5[C@@]6(C)C[C@H](O)[C@H](O[C@@H]7O[C@H](CO)[C@@H](O)[C@H](O)[C@H]7O[C@@H]7OC[C@@H](O)[C@H](O)[C@H]7O)[C@@](C)(C(=O)O)C6CC[C@@]5(C)[C@]3(C)CC4)OC[C@H](O)[C@@H]2O)[C@H](O)[C@H](O)[C@H]1O[C@@H]1OC[C@@H](O)[C@H](O)[C@H]1O (some centres not stated) | – | 1.54 µM (active) | 2.18 µM (active) | -5.44% [at 12.4 µM] |
| Cc1ccc(CNc2ncnc3ccc(-c4ccc(CO)o4)cc23)o1 | inactive | 2.58 µM (active) | 2.3 µM (active) | – |
| CCC/C=C/C=C/C1CC(O)C2(O)C(=O)OCC12 (configuration not stated) | inactive | inactive | inactive | – |
| C=C1CC[C@@H]2[C@](C)(CO)[C@H](O)CC[C@@]2(C)[C@@H]1C/C=C1/C(=O)OCC1O (some centres not stated) | inactive | 14.5 µM (active) | 7.28 µM (active) | – |
